In PubChem BioAssay AID651571 (The Scripps Research Institute Molecular Screening Center, 2012):
Screen size: about 1,500 compounds; about 1,300 (87%) were called active. So high a share suggests a set chosen from earlier hits. Not all results are given here. Values without a mark were called inactive. Cut-off read from the data, not from the text of the source: active = inhibition above about 9%; inactive = the rest.

Assay: PG9 antibody small-molecule binding – biochemical, TR-FRET, confirmation (AID 651571)
Conditions: at 6.7 µM, hits give high values

Question: With `COc1ccc(-c2c(C)nn3c(N4CCC(C(=O)N5CCCCC5)CC4)cc(C)nc23)cc1OC` as the compound, how does the inhibition read?
Answer: 13.9% (active)

Question: For `COc1cccc(NS(=O)(=O)c2ccc3[nH]cc(C(=O)NCCCOC(C)C)c(=O)c3c2)c1`, which inhibition is on record?
Answer: 18.6% (active)

Question: Which inhibition does the source give for `O=C(Nc1nnc(-c2ccccc2F)s1)c1ccccc1F` here?
Answer: 38.5% (active)

Question: For `N#Cc1ccccc1Sc1ccccc1C(=O)OCC(=O)NC1CCCCC1`, which inhibition is on record?
Answer: 27.3% (active)

Question: Which inhibition does the source give for `CCOc1cc2ccccc2cc1C(=O)Nc1ccccn1` here?
Answer: 12.1% (active)

Question: With `CCn1nnc2cc(C(=O)Nc3ccc(C(=O)OC(C)C)cc3)ccc21` as the compound, how does the inhibition read?
Answer: 25.6% (active)

Question: With `N#Cc1ccccc1NC(=O)c1cccc(COc2ccc(Cl)cc2Cl)c1` as the compound, how does the inhibition read?
Answer: 15.1% (active)

Question: With `C=CCn1c(=NC(=O)c2ccc(S(=O)(=O)N3CCCC3)cc2)sc2cc(NC(C)=O)ccc21` as the compound, how does the inhibition read?
Answer: 29.4% (active)

Question: For `CCOc1ccc2cc(C#N)c(SCC(=O)OC)nc2c1`, which inhibition is on record?
Answer: 48.4% (active)

Question: Which inhibition does the source give for `N#Cc1c(-c2cccs2)nc(SCC(=O)c2ccc(Br)cc2)[nH]c1=O` here?
Answer: 29.8% (active)

Question: For `Cc1cc(Br)ccc1NC(=O)c1sc2ncn(CC(=O)N3CCN(c4ccccn4)CC3)c(=O)c2c1C`, which inhibition is on record?
Answer: 5.44%

Question: Which inhibition does the source give for `COc1cccc(-c2ccc(C#N)c(SCC(=O)NCCc3ccc(Cl)cc3)n2)c1` here?
Answer: 7.22%

Question: For `CCCc1nc(SCC(=O)Nc2ccc(S(=O)(=O)N(C)C)cc2)c2ccccc2n1`, which inhibition is on record?
Answer: 34.5% (active)

Question: Which inhibition does the source give for `N#C/C=C1\Sc2ccccc2C(=O)N1CC(=O)N1CCN(S(=O)(=O)c2ccccc2)CC1` here?
Answer: 22.1% (active)

Question: Which inhibition does the source give for `Cc1ccc(-n2ncc3c(=O)n(-c4ccc(C)c(C)c4)c(-c4ccco4)nc32)cc1` here?
Answer: 8.17%

Question: With `CC(C)OCCCNC(=O)c1cc(Sc2ccc(F)cc2)nc2ccccc12` as the compound, how does the inhibition read?
Answer: 25.9% (active)

Question: Which inhibition does the source give for `Cc1cccc(Nc2nc3c(S(=O)(=O)c4ccccc4)nnn3c3ccccc23)c1C` here?
Answer: 41.2% (active)

Question: Which inhibition does the source give for `Cc1c(-c2ccccc2)nc(N)c(C#N)c1-c1cccs1` here?
Answer: 18.6% (active)

Question: For `CC1(C)Cc2ccccc2-c2[nH]c(=S)[nH]c(=O)c21`, which inhibition is on record?
Answer: 9.89% (active)

Question: Which inhibition does the source give for `Cc1ccc(-c2cc(C(=O)NCc3cn(C)nc3C)c3cc(Br)ccc3n2)cc1` here?
Answer: 18.5% (active)

Question: Which inhibition does the source give for `N#Cc1c(N)nc2c3c(sc(=N)c2c1N)NC(=O)CC3c1ccccc1Cl` (stereo not drawn) here?
Answer: 24.9% (active)

Question: With `CC(=O)c1sc(NC(=O)CCCOc2ccccc2C)nc1C` as the compound, how does the inhibition read?
Answer: 18.4% (active)

Question: For `C=CCn1c(=NC(=O)c2cccs2)sc2cc(NC(C)=O)ccc21`, which inhibition is on record?
Answer: 9.74% (active)

Question: For `COCCNC(=O)c1cc2c(Br)ccc(Br)c2nc1N`, which inhibition is on record?
Answer: 16.4% (active)

Question: With `COc1ccc(-n2nnnc2-c2nc3ccccc3s2)cc1` as the compound, how does the inhibition read?
Answer: 30.8% (active)

Question: Which inhibition does the source give for `O=C(NCc1ccc(Cl)cc1)c1cc2c(nc3sccn32)s1` here?
Answer: 17.8% (active)

Question: Which inhibition does the source give for `CCc1ccc(NC(=O)CSc2nnc(-c3cnccn3)n2Cc2ccco2)cc1` here?
Answer: 22.4% (active)

Question: With `CC(=O)c1sc2nc(SCC(=O)N3CCCCC3)[nH]c(=O)c2c1C` as the compound, how does the inhibition read?
Answer: 25.6% (active)

Question: For `CC(=O)c1cc(C#N)c(SCC(=O)Nc2nccs2)nc1C`, which inhibition is on record?
Answer: 27.5% (active)

Question: Which inhibition does the source give for `Cc1cc2c(cc1C)N1C(=O)c3cc4ccccc4cc3NC(=O)C1C(=O)N2` (stereo not drawn) here?
Answer: 12.3% (active)

Question: For `O=C(Nc1cccc(S(=O)(=O)Nc2ccc(Cl)cc2)c1)c1ccc2c(c1)OCCO2`, which inhibition is on record?
Answer: 23.1% (active)

Question: Which inhibition does the source give for `COc1ccc(Cl)cc1NC(=O)Cn1nc(-c2ccc(C)cc2)n(C)c1=S` here?
Answer: 12.2% (active)

Question: Which inhibition does the source give for `CCn1c(SCC(=O)Nc2cccc(F)c2)nnc1-c1cc2cc(Br)ccc2o1` here?
Answer: 40.1% (active)

Question: For `CCCCNC(=O)CSc1nc2n[nH]c(C)c2c(=N)n1-c1cccc(Cl)c1C`, which inhibition is on record?
Answer: 38.3% (active)

Question: With `O=C(N=C1SC2CS(=O)(=O)CC2N1Cc1ccccc1)c1ccccc1` (stereo not drawn) as the compound, how does the inhibition read?
Answer: 34.1% (active)

Question: Which inhibition does the source give for `Cc1cc(C)cc(NC(=O)C2CCCN(S(=O)(=O)c3ccc4[nH]c(=O)ccc4c3)C2)c1` (stereo not drawn) here?
Answer: 23.8% (active)

Question: Which inhibition does the source give for `CCOC(=O)c1c(C)[nH]c(C(=O)OCC(=O)c2ccc(OC)cc2OC)c1C` here?
Answer: 45.1% (active)

Question: Which inhibition does the source give for `O=C(O)CCC(=O)Nc1nc2ccc([N+](=O)[O-])cc2s1` here?
Answer: 5.06%

Question: Which inhibition does the source give for `COCCCNc1nc2c(-c3cccc(C)c3)nnn2c2ccc(Cl)cc12` here?
Answer: 19.2% (active)

Question: With `O=C(Oc1ccccc1)Oc1ccc2c(c1)oc(=O)c1ccccc12` as the compound, how does the inhibition read?
Answer: 46.9% (active)

Question: With `CCCOc1ccc(C2C(C(=O)c3ccc(C)o3)=C(O)C(=O)N2CCCn2ccnc2)cc1` (stereo not drawn) as the compound, how does the inhibition read?
Answer: 53% (active)

Question: With `COc1ccc(-c2csc(NC(=O)c3ccc(N4C(=O)CCC4=O)cc3)n2)cc1OC` as the compound, how does the inhibition read?
Answer: 15.2% (active)

Question: With `COC(=O)C1=C(C)N(Cc2ccccc2C(F)(F)F)C(=NCc2ccc(OC)cc2)NC1c1cccc(C(F)(F)F)c1` (stereo not drawn) as the compound, how does the inhibition read?
Answer: 6.91%

Question: With `O=C(Nc1c(Br)cc2c(c1Br)Cc1cc([N+](=O)[O-])ccc1-2)C(Cl)Cl` as the compound, how does the inhibition read?
Answer: 51.1% (active)

Question: With `O=C1COc2ccc(C(=O)COC(=O)c3ccccc3Cl)cc2N1` as the compound, how does the inhibition read?
Answer: 24.8% (active)

Question: For `Cc1nc(-c2ccccc2)sc1-c1nc(-c2ccccc2)ncc1S(=O)(=O)c1ccccc1`, which inhibition is on record?
Answer: 8.54%

Question: With `Fc1cc(F)c2nc(Nc3nc4c(F)cccc4s3)sc2c1` as the compound, how does the inhibition read?
Answer: 9.6% (active)

Question: For `COc1ccc(CC(=O)Nc2ccc(-c3nnc(-c4ccccc4)o3)cc2)cc1`, which inhibition is on record?
Answer: 18.3% (active)

Question: For `Cn1c(=S)sc2ccc3ccccc3c21`, which inhibition is on record?
Answer: 11.9% (active)

Question: With `CCOc1cccc(NC(=O)Cn2nc(-c3ccc4c(c3)OCCO4)ccc2=O)c1` as the compound, how does the inhibition read?
Answer: 14.5% (active)

Question: With `COc1ccc(CCNC(=O)CSc2nc(-c3ccc(OC)c(OC)c3)ccc2C#N)cc1` as the compound, how does the inhibition read?
Answer: 26% (active)

Question: For `O=C(O)CCCCCNc1ncnc2ccc(Br)cc12`, which inhibition is on record?
Answer: 28.1% (active)

Question: For `Cc1nc2cc(NC(=O)CSc3nc4c(C)cccc4cc3C#N)ccc2s1`, which inhibition is on record?
Answer: 46.4% (active)

Question: For `COC(=O)c1ccc(NC(=S)Nc2cccc(C)n2)cc1`, which inhibition is on record?
Answer: 11% (active)

Question: Which inhibition does the source give for `Cc1ccc(-n2c(SCC(=O)NCCC3=CCCCC3)nc3n[nH]c(C)c3c2=N)cc1Cl` here?
Answer: 22.1% (active)

Question: Which inhibition does the source give for `O=C(COC(=O)c1ccc2c(c1)OCCO2)NCc1ccccc1Cl` here?
Answer: 29.8% (active)

Question: With `CCOc1ccc(C(=O)COC(=O)c2ccc(-n3cnnn3)cc2)cc1` as the compound, how does the inhibition read?
Answer: 27.8% (active)

Question: For `COc1cccc(-n2c(SCC(=O)c3c[nH]c4ccccc34)nc3ccccc3c2=O)c1`, which inhibition is on record?
Answer: 27% (active)

Question: For `C=CCOc1cccc(C2C(C(=O)c3ccc(C)o3)=C(O)C(=O)N2CCCn2ccnc2)c1` (stereo not drawn), which inhibition is on record?
Answer: 19.4% (active)

Question: For `Cc1nc2nc(SCC(=O)c3ccccc3)[nH]c2cc1Br`, which inhibition is on record?
Answer: 28.4% (active)

Question: With `O=C(C1=C(O)C(=O)N(Cc2ccccc2)C1c1ccco1)c1ccco1` (stereo not drawn) as the compound, how does the inhibition read?
Answer: 31.8% (active)

Question: With `O=C1C(=O)N(CCN2CCOCC2)C(c2cccc(Cl)c2)/C1=C(/O)c1ccc2c(c1)OCO2` (stereo not drawn) as the compound, how does the inhibition read?
Answer: 26.7% (active)

Question: With `S=c1[nH]c2ccccc2c2ccccc12` as the compound, how does the inhibition read?
Answer: 14.6% (active)
